# Shown is part of a subset that was picked to be rich in the strongest signals.
# Legend:
# Assay in all cases: glycan array binding signal (z-score within array); higher = stronger binding
# Details in all cases: glycan notation: IUPAC condensed, linker removed
# [1] = biological target: Gal3S(b1-4)[Fuc(a1-3)]GlcNAc
# Procedure, shortened: (§1)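 The Consortium for Functional Glycomics database supplied 3228 glycan arrays, of which those lacking an available protein sequence were dropped. The binding signal, a within-array Z-score, was averaged across arrays of the same protein sequence and across linkers. Negative scores can be read as non-binding.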
# [2] = biological target: GalNAc(a1-3)GalNAc(b1-3)Gal(a1-4)Gal(b1-4)GlcNAc
# Procedure, shortened: as §1
# Glc(a1-4)Glc = biological target: Glc(a1-4)Glc
# Procedure, shortened: as §1
# [3] = biological target: GlcA3S(b1-3)Gal(b1-4)GlcNAc(b1-3)Gal(b1-4)Glc
# Procedure, shortened: as §1
# [4] = biological target: GlcNAc(a1-4)Gal(b1-3)GlcNAc
# Procedure, shortened: as §1
# [5] = biological target: GlcNAc(a1-4)Gal(b1-4)GlcNAc(b1-3)Gal(b1-4)Glc
# Procedure, shortened: as §1
# [6] = biological target: GlcNAc(b1-3)Gal(b1-4)GlcNAc(b1-2)Man(a1-3)[GlcNAc(b1-3)Gal(b1-4)GlcNAc(b1-2)Man(a1-6)]Man(b1-4)GlcNAc(b1-4)[Fuc(a1-6)]GlcNAc
# Procedure, shortened: as §1
# [7] = biological target: GlcNAc(b1-3)Gal(b1-4)GlcNAc(b1-2)[GlcNAc(b1-3)Gal(b1-4)GlcNAc(b1-6)]Man(a1-6)[GlcNAc(b1-3)Gal(b1-4)GlcNAc(b1-2)Man(a1-3)]Man(b1-4)GlcNAc(b1-4)GlcNAc
# Procedure, shortened: as §1
# [8] = biological target: GlcNAc(b1-3)Gal(b1-4)GlcNAc(b1-3)Gal(b1-4)GlcNAc(b1-2)Man(a1-3)[GlcNAc(b1-3)Gal(b1-4)GlcNAc(b1-3)Gal(b1-4)GlcNAc(b1-2)Man(a1-6)]Man(b1-4)GlcNAc(b1-4)[Fuc(a1-6)]GlcNAc
# Procedure, shortened: as §1
# [9] = biological target: GlcNAc(b1-3)[GlcNAc(b1-4)][GlcNAc(b1-6)]GlcNAc
# Procedure, shortened: as §1
# [10] = biological target: GlcNAc(b1-4)GlcNAc(b1-4)GlcNAc(b1-4)GlcNAc(b1-4)GlcNAc
# Procedure, shortened: as §1
# GlcNAc(b1-6)GalNAc = biological target: GlcNAc(b1-6)GalNAc
# Procedure, shortened: as §1
# [11] = biological target: GlcNAc6S(b1-3)Gal(b1-4)GlcNAc
# Procedure, shortened: as §1
# [12] = biological target: Man(a1-2)Man(a1-2)Man(a1-3)Man
# Procedure, shortened: as §1
# Man(a1-3)[Man(a1-6)]Man = biological target: Man(a1-3)[Man(a1-6)]Man
# Procedure, shortened: as §1
# [13] = biological target: Man(a1-3)[Man(a1-6)]Man(a1-6)[Man(a1-2)Man(a1-3)]Man(b1-4)GlcNAc(b1-4)GlcNAc
# Procedure, shortened: as §1
# [14] = biological target: Man(a1-3)[Man(a1-6)]Man(b1-4)GlcNAc(b1-4)GlcNAc
# Procedure, shortened: as §1
# Man(a1-6)Man = biological target: Man(a1-6)Man
# Procedure, shortened: as §1
# [15] = biological target: Neu5Ac(a2-3)Gal(b1-3)GalNAc
# Procedure, shortened: as §1
# [16] = biological target: Neu5Ac(a2-3)Gal(b1-4)GlcNAc(b1-2)Man(a1-3)[Neu5Ac(a2-3)Gal(b1-4)GlcNAc(b1-2)Man(a1-6)]Man(b1-4)GlcNAc(b1-4)[Fuc(a1-6)]GlcNAc
# Procedure, shortened: as §1
# [17] = biological target: Neu5Ac(a2-3)Gal(b1-4)GlcNAc(b1-3)Gal(b1-4)GlcNAc(b1-3)Gal(b1-4)GlcNAc(b1-2)Man(a1-3)[Neu5Ac(a2-3)Gal(b1-4)GlcNAc(b1-3)Gal(b1-4)GlcNAc(b1-3)Gal(b1-4)GlcNAc(b1-2)Man(a1-6)]GalNAc
# Procedure, shortened: as §1
# [18] = biological target: Neu5Ac(a2-3)Gal(b1-4)GlcNAc(b1-6)GalNAc
# Procedure, shortened: as §1
# [19] = biological target: Neu5Ac(a2-3)Gal(b1-4)[Fuc(a1-3)]GlcNAc(b1-3)GalNAc
# Procedure, shortened: as §1
# [20] = biological target: Neu5Ac(a2-3)[GalNAc(b1-4)]Gal(b1-4)Glc
# Procedure, shortened: as §1
# [21] = biological target: Neu5Ac(a2-6)Gal(b1-3)GlcNAc(b1-3)[Gal(b1-4)GlcNAc(b1-6)]Gal(b1-4)Glc
# Procedure, shortened: as §1
# [22] = biological target: Neu5Ac(a2-6)Gal(b1-4)GlcNAc(b1-2)Man(a1-3)[Man(a1-6)]Man(b1-4)GlcNAc(b1-4)GlcNAc
# Procedure, shortened: as §1
# [23] = biological target: Neu5Ac(a2-6)Gal(b1-4)GlcNAc(b1-2)Man(a1-3)[Neu5Ac(a2-6)Gal(b1-4)GlcNAc(b1-2)Man(a1-6)]Man(b1-4)GlcNAc(b1-4)GlcNAc
# Procedure, shortened: as §1
# [24] = biological target: Neu5Ac(a2-6)Gal(b1-4)GlcNAc(b1-2)Man(a1-3)[Neu5Ac(a2-6)Gal(b1-4)GlcNAc(b1-2)Man(a1-6)]Man(b1-4)GlcNAc(b1-4)[Fuc(a1-6)]GlcNAc
# Procedure, shortened: as §1
# [25] = biological target: Neu5Ac(a2-6)Gal(b1-4)GlcNAc(b1-2)Man(a1-6)[Gal(b1-4)GlcNAc(b1-2)Man(a1-3)]Man(b1-4)GlcNAc(b1-4)GlcNAc
# Procedure, shortened: as §1
# [26] = biological target: Neu5Ac(a2-6)Gal(b1-4)GlcNAc(b1-2)Man(a1-6)[Man(a1-3)]Man(b1-4)GlcNAc(b1-4)GlcNAc
# Procedure, shortened: as §1
# Neu5Ac(a2-6)GalNAc = biological target: Neu5Ac(a2-6)GalNAc
# Procedure, shortened: as §1
# [27] = biological target: Neu5Gc(a2-3)Gal(b1-3)[Fuc(a1-4)]GlcNAc
# Procedure, shortened: as §1
# [28] = biological target: Neu5Gc(a2-8)Neu5Ac(a2-3)Gal(b1-4)GlcNAc
# Procedure, shortened: as §1
binder,measurement,setting,value
RBMC1 (Vibrio cholerae) (protein) QQSQRVVTADNLMYLRSGFAIDAIGTTVNNLVGGPVQGTNGGVLRAPIALDQLQSVEVTSGLYNWGGYHIVAIKFTMKDGSSVLLGSTHYASNKKVETYTVPQGKRIKQINVWTGGWLVEGFQFVY,glycan array binding signal (z-score),[1],-0.188
same,glycan array binding signal (z-score),[2],-0.064
same,glycan array binding signal (z-score),Glc(a1-4)Glc,-0.216
same,glycan array binding signal (z-score),[3],-0.217
same,glycan array binding signal (z-score),[4],-0.355
same,glycan array binding signal (z-score),[5],-0.284
same,glycan array binding signal (z-score),[6],2.83
same,glycan array binding signal (z-score),[7],-0.295
same,glycan array binding signal (z-score),[8],2.5
same,glycan array binding signal (z-score),[9],-0.158
same,glycan array binding signal (z-score),[10],-0.358
same,glycan array binding signal (z-score),GlcNAc(b1-6)GalNAc,-0.289
same,glycan array binding signal (z-score),[11],-0.267
same,glycan array binding signal (z-score),[12],-0.395
same,glycan array binding signal (z-score),Man(a1-3)[Man(a1-6)]Man,0.002
same,glycan array binding signal (z-score),[13],0.166
same,glycan array binding signal (z-score),[14],1.13
same,glycan array binding signal (z-score),Man(a1-6)Man,1.1
same,glycan array binding signal (z-score),[15],-0.226
same,glycan array binding signal (z-score),[16],3.39
same,glycan array binding signal (z-score),[17],0.281
same,glycan array binding signal (z-score),[18],-0.114
same,glycan array binding signal (z-score),[19],-0.194
same,glycan array binding signal (z-score),[20],-0.432
same,glycan array binding signal (z-score),[21],-0.461
same,glycan array binding signal (z-score),[22],10.4
same,glycan array binding signal (z-score),[23],4.94
same,glycan array binding signal (z-score),[24],11.9
same,glycan array binding signal (z-score),[25],3.13
same,glycan array binding signal (z-score),[26],-0.031
same,glycan array binding signal (z-score),Neu5Ac(a2-6)GalNAc,-0.35
same,glycan array binding signal (z-score),[27],-0.039
same,glycan array binding signal (z-score),[28],-0.406
